# Several values for one entry are separate records, joined by “and”; a condition that tells them apart may be missing. Identical values can stand only once. Inconclusive results are not listed. Activity calls are given as the source filed them. Calls come from the whole dose curve.
# Assay: p53 small molecule agonists, cell-based qHTS assay: qHTS cell viability counter screen (AID 1963581); note: nearly all actives have a fitted effect of over 45% in size
# Settings: p53RE-bla HCT-116 viability, ATP luminescence, 16 h; series mostly up to 66 µM; activity change, negative = cytotoxicity: at the top concentration
# From the text: National Center for Advancing Translational Sciences [NCATS]
# Division of Preclinical Innovation [DPI]
# U.S. Environmental Protection Agency [EPA]
# National Institutes of Environmental Health Sciences [NIEHS]
# National Toxicology Program [NTP]
# U.S. Food and Drug Administration [FDA]
# p53, a tumor suppressor protein, is activated following cellular insult, including DNA damage and other cellular stresses. The activation of p53 regulates cell fate by inducing DNA repair, cell cycle arrest, apoptosis, or cellular senescence. The activation of p53, therefore, is a good indicator of DNA damage and other cellular stresses. The CellSensor p53RE-bla HCT-116 cell line (Invitrogen) contains a stably integrated beta-lactamase reporter gene under control of the p53 response elements. The activation of the reporter gene under culture conditions can be detected by fluorescence intensity. This cell line was used to screen the Tox21 compound library in a 1536-well plate format and to identify agonists that activate the p53 signaling pathway. The cytotoxicity of the Tox21 compound library against the p53 RE-bla HCT-116 cell line was tested in parallel by measuring the intra cellular ATP content in the same wells.
# Tox21 Assay Protocol Summary:
# The p53RE-bla cells were dispensed at 4,000 cells/5 ul/well in 1536-well black wall/clear bottom plates using a Multidrop dispenser. After the assay plates were incubated at a 37 C/5% CO2 incubator for 5 hours, 23 nL of compounds dissolved in DMSO, positive controls or DMSO only was transferred to the assay plate by a pin tool. The plates were incubated at 37 C for 16 hours. After 1 uL of LiveBLAzerTM B/G FRET substrate was added using a Flying Reagent Dispenser, the plates were incubated at room temperature for 2 hours, and fluorescence intensity was measured by an Envision plate reader. For cell viability readout that measures cytotoxicity, 4 ul/well of CellTiter-Glo reagent was added into the assay plates using a Flying Reagent Dispenser. After 30 min incubation at room temperature, the luminescence intensity in the plates was measured using a ViewLux plate reader.
# % is set by controls: 0 for no effect and ±100 for the full control effect; potency is the fitted concentration of half-maximal effect.
Structure (SMILES),"activity change, negative = cytotoxicity",Potency
C=CCCCCCCCCO,2.49% (inactive),–
CCC(C)S (stereo not given),10.6% [at 2.33 µM] (inactive),–
CN(C)Cc1ccccc1O,-9.82% (inactive),–
CC(C)(C)c1cc(C(C)(C)C)c(O)c(C(C)(C)C)c1,–,inactive
CC(=O)C1(C)CC2=C(CCCC2(C)C)CC1C (stereo not given),–,inactive
CCCCCCCCCCCCCCCCI,-8.29% [at 13.5 µM] (inactive),–
CCCC=O,-2.05% (inactive),–
COc1cc(CCC(C)=O)ccc1O,6.88% (inactive),–
Clc1ccc2c(Cl)ccnc2c1,-2.85% (inactive),–
C=CCCCCCCCCCCC,18.8% [at 5.99 µM] (inactive),–
CCC(C)=O,-1.29% (inactive),–
O=C1OC(=O)c2ccccc21,-4.75% (inactive),–
OCCN1CCN(CCCN2c3ccccc3C=Cc3ccccc32)CC1,-16.5% [at 30.3 µM] (inactive),–
CC(C)CC(=O)O,-2.99% (inactive),–
O=C1OC(=O)c2c(Cl)c(Cl)c(Cl)c(Cl)c21,0.359% (inactive),–
CN/C(=C\[N+](=O)[O-])NCCSCc1ccc(CN(C)C)o1,–,inactive
COc1c2ccoc2cc2oc(=O)ccc12,–,inactive
OC[C@H]1O[C@@H](O[C@H]2[C@H](O)[C@@H](O)[C@H](O)O[C@@H]2CO)[C@H](O)[C@@H](O)[C@H]1O,22.8% (inactive),–
OC1OC[C@@H](O)[C@H](O)[C@H]1O (stereo not given in full),-7.45% (inactive),–
c1ccc2c(c1)Oc1ccccc1S2,–,inactive

Structure (SMILES),"activity change, negative = cytotoxicity",Potency
c1ccc2c(c1)CCc1ccccc1N2,–,inactive
O=C(c1ccc(Cl)cc1)c1ccc(Cl)cc1,0.0069% (inactive),–
CCCCCCCCCCCCCC[P+](CCCC)(CCCC)CCCC,–,20.3 µM (active) and 25.7 µM (active)
Cc1ccc2ccccc2c1[N+](=O)[O-],2.59% (inactive),–
CC1=C(O)C(=O)C(C)O1 (stereo not given),-14.4% (inactive),–
CC(C)CCCC(C)N (stereo not given),2.8% [at 30.3 µM] (inactive),–
Cl/C(=C\n1cncn1)c1ccc(Cl)cc1Cl,-15.7% [at 30.3 µM] (inactive),–
CCC(C)(C)C,5.01% (inactive),–
N=C(N)c1ccc2cc(OC(=O)c3ccc(N=C(N)N)cc3)ccc2c1,1.91% [at 30.3 µM] (inactive),–
COC(=O)c1c(Cl)c(Cl)c(C(=O)OC)c(Cl)c1Cl,–,inactive
CCCC(=O)OCc1ccccc1,-14.4% (inactive),–
CC(COCC(C)OC(=O)c1ccccc1)OC(=O)c1ccccc1 (stereo not given),–,inactive
CC(C)(C)c1ccc(O)c(C(C)(C)C)c1,–,inactive
Clc1cc(Cl)c(Cl)c(Cl)c1Cl,2.05% (inactive),–
CO[Si](C)(C)OC,2.59% (inactive),–
Cc1nc2ccccc2s1,15.9% (inactive),–
COc1cc(C(=O)NCc2ccc(OCCN(C)C)cc2)cc(OC)c1OC,-18.5% [at 30.3 µM] (inactive),–
C[Si]1(C)O[Si](C)(C)O[Si](C)(C)O[Si](C)(C)O[Si](C)(C)O1,-6.35% (inactive),–
COc1ccc(C)cc1,13.6% (inactive),–
CC1(C)[C@@H]2CC[C@@]1(C)[C@H](O)C2,6.48% (inactive),–

# Reference: PubChem BioAssay (Tox21)
